Pf Dd2 inh – qHTS Primary assay for Inhibitors of Plasmodium falciparum Dd2 growth in vitro; AID 1347417, 2020; actives 4.3% (n = 120,000); Potency, µM (top dose mostly 28.9 µM), actives largely listed as inhibitors; P. falciparum Dd2 growth, SYBR Green, 72 h; active = well fitted inhibition curve with a large enough effect; also: nearly all actives have a fitted effect of over 65% in size
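Infected erythrocytes (Dd2, 0.3% parasitemia, 2.5% hematocrit final) are added to compound in RPMI-1640/Albumax II medium, grown 72 h at 37C in low oxygen, then lysed with saponin/Triton-X containing SYBR Green and read by fluorescence.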
Hits are given with their value; n = inactive; [ ] = another dose, or the depositor's remark. Shown is part of a subset that was picked to be rich in hits.

SMILES | Pf Dd2 inh
Cc1ncc(CO)c2c1Oc1nc(-c3ccccc3)nc(SCC(=O)Nc3cccc(C(F)(F)F)c3)c1C2 | n
Cc1ccc(-c2ccc3nnc(CNC(=O)c4ccc(F)c(F)c4)n3n2)cc1 | n
Cc1nc(CCNc2nc(-c3ccccn3)nc3c2c(C)nn3C)no1 | n
CCN(CC)S(=O)(=O)c1ccc(C(=O)NCCSc2c(-c3ccc(OC)cc3)[nH]c3ccccc23)cc1 | 7.9µM
COc1cccc(C(=O)N2CCC(n3c(=O)[nH]c4ccccc43)CC2)c1 | n
O=C(c1ccc(C(F)(F)F)cc1)N1CCCC2(CC(c3ccccc3)=NO2)C1 (stereo unspecified) | n
Cc1ccc(-n2nc3n(c2=O)CCN([S+](C)(=O)[O-])C3)cc1 | n
Cc1ccc(/C=C(\C#N)c2nc3ccccc3c(=O)[nH]2)cc1 | n
Cc1ccc(C(=O)N(C)C2CCCc3ccccc32)cc1 (stereo unspecified) | n
O=C(C1CCCC1)N1CC2(CCNC2)OCc2ccccc21 (stereo unspecified) | n
Cc1csc(NC(=O)C2(C)COCc3cnc(Nc4ccccc4)nc32)n1 (stereo unspecified) | n
CCN1c2cc(C(=O)NC3CCCC3)ccc2C(=O)N2CCCCC21 (stereo unspecified) | n
CCC[C@@H]1CN(c2nc(SC)ncc2C(=O)OCC)C[C@H]1N(C)C | 13µM
Cc1ccc(CN2CCc3nc(C(=O)NCc4cccc(F)c4)oc3CC2)o1 | n
CC(Sc1cn(CCNC(=O)c2ccccc2F)c2ccccc12)c1ccccc1 (stereo unspecified) | n
Cc1ccc(C(=O)N2CCN(c3cc(-c4cccs4)[nH]n3)CC2)s1 | n
CCc1ccccc1NC(=O)N1CCc2c([nH]c3ccccc23)C1c1ccc(C)cc1 (stereo unspecified) | n
CC(C)c1ccc(C2c3c(-c4ccccc4O)n[nH]c3C(=O)N2Cc2ccncc2)cc1 (stereo unspecified) | 13µM
CN1CCN(C(=O)c2cnn(-c3ccc(F)cc3F)c2C2CCN(C(=O)OC(C)(C)C)CC2)CC1 | n
Cc1cc(C)cc(C(=O)NCc2nnc3ccc(-c4ccccc4)nn23)c1 | n
COc1ccc(C(=O)Nc2nc3ccccc3n2CCOc2ccc(Cl)cc2)cc1 | 11.2µM
COc1ccc(C(=O)N2CCC3(CC2)NC(=O)N(c2cccc(F)c2)N3)cc1 | 11.2µM
COCC1(CNC(=O)c2nc3ccccc3[nH]2)C[C@@H](O)[C@@H](O)C1 (stereo partly specified) | n
Cc1ccccc1Nc1c(-c2ccc(O)cc2)nc2c(C)cccn12 | 11.2µM
O=C1c2cc(N3CCOCC3)nc(-c3cccc(CO)c3)c2CN1Cc1ccccc1 | n
SMILES | Pf Dd2 inh
C[C@@]1(O)CCN(Cc2cccc(F)c2)C[C@H]1N1CCCC1 | n[5.79 µM]
CCc1cc(C(=O)Nc2cnn(Cc3ccccc3C)c2)no1 | n
CC1=NOC2(CCN(C(=O)c3ccc(C)cc3)CC2)C1 | n
Cn1nccc1CN1CCC2(CNc3ccccc3[S+](=O)([O-])N2)C1 (stereo unspecified) | n
O=C(Cn1ncc2ccccc2c1=O)N1CCCC(Cc2nc3ccccc3[nH]2)C1 (stereo unspecified) | n
C#C[C@H]1CN2CC[C@H]1C[C@@H]2CNC(=O)c1ccc(-c2ccccc2)cc1 | n
Cn1nc(C(=O)N2CC[C@@H]3CN(S(C)(=O)=O)[C@@H]3C2)c2ccccc21 | n
COc1ccc(C2Cn3cnc(C(=O)N4CCC(C(=O)NCC5CCCCC5)CC4)c3CO2)cc1 (stereo unspecified) | n
COC(=O)[C@H]1CN(C(=O)c2cccnc2)CCN1C(=O)C1CCCCC1 | n
COc1ccc(C(=O)N2CCC3(CC2)NC(=O)N(Cc2ccccc2)C3=O)cc1OC | n
Cc1cc(-c2ccc(C)c(S(=O)(=O)NCC3CCN(Cc4ccccc4F)CC3)c2)on1 | n
O=C1C(N2CCN(S(=O)(=O)c3ccc(F)cc3F)CC2)CCN1Cc1cccnc1 (stereo unspecified) | n
COc1ccc(CC(=O)Nc2ccc3nc(Nc4cccc(Cl)c4)cc(C)c3c2)cc1OC | n
COc1cc(O)ccc1-c1nc2cc(C)ccn2c1Nc1ccccc1C | 7.94µM
COc1cc(OC)cc(-c2cc3nc(C)c(CCC(=O)Nc4ccccc4OC)c(C)n3n2)c1 | n
Cc1cc(NC(=O)c2ccc3c(c2)N(C)C2CCCCCN2C3=O)ccc1Cl (stereo unspecified) | n
CCN1CCCC2(CCN(C(=O)Cn3ccccc3=O)C2)C1=O (stereo unspecified) | n
Cc1ccc(-c2cc(N3CCCN(C(=O)Cc4ccc(F)cc4)CC3)n[nH]2)cc1C | n
Cc1ccc(-c2n[nH]c3c2C(c2ccccc2Cl)N(c2ccc(C(=O)O)cc2)C3=O)cc1 (stereo unspecified) | n
CC1=C(C(=O)OC(C)C)C(c2cccc(F)c2)N2C(CC(=O)NCc3ccco3)=CSC2=N1 (stereo unspecified) | n
O=C(c1cccc(Cl)c1)N1CCC(c2nc3c(nnn3Cc3ccc(F)cc3F)c(=O)[nH]2)CC1 | 2µM
COCCNC(=O)N1CCCC(CNC(=O)C2(c3ccc(Cl)cc3)CC2)C1 (stereo unspecified) | n
CN(Cc1ccccc1)C(=O)C[C@@H]1CCNC[C@@H]1Cc1cc(-c2ccccc2)on1 | 5µM
CCc1ccc(CN2CCCC(CO)(Cc3ccc(F)cc3F)C2)cc1 (stereo unspecified) | n
COc1ccc(-c2cc3nc(C)c(CCC(=O)N4CCN(c5cccc(Cl)c5)CC4)c(C)n3n2)c(OC)c1 | 10µM
SMILES | Pf Dd2 inh
Cc1ccc(-c2nnc(Nc3cccc(Cl)c3)c3ccccc23)cc1S(=O)(=O)NCC1CCCO1 (stereo unspecified) | 10µM
CN(Cc1cccnc1)c1nc2c(c(=O)[nH]1)CCN(Cc1ccccc1C#N)CC2 | n[5.79 µM]
O=C(C1CCOCC1)N1CC(CO)C2(CCNCC2)C1 (stereo unspecified) | n
CCOC(=O)C1CCCN(c2nc3c(S(=O)(=O)c4ccc(CC)cc4)nnn3c3ccc(Cl)cc23)C1 (stereo unspecified) | n
CC(C)(CC(=O)O)CC(=O)N1Cc2[nH]cnc2C[C@H]1C(=O)NC1CCCCC1 | n
COCC(=O)NC1CCC12CCN(C(=O)Cc1c[nH]c3ccccc13)CC2 (stereo unspecified) | n
COc1ccc(C)cc1NC(=O)C1CCN(C(=O)c2ncn3c2COC(c2ccc(F)cc2)C3)CC1 (stereo unspecified) | n
Cc1ccc(C2Cn3nnc(C(=O)N4CCC(C(=O)NC(C)c5ccc(F)cc5)CC4)c3CO2)cc1 (stereo unspecified) | n
CCn1ncc(CN2CC[C@H](CNC(=O)COC)[C@H](N(C)C)C2)c1C | n
O=C(C1CCCC1)N1CC2(CCN(Cc3c[nH]c4ccccc34)CC2)Cc2ccccc21 | 4.5µM
COc1ccc(C(=O)Nc2ccc(-c3noc([C@@H]4CCCN4Cc4ccccc4C)n3)cn2)cc1 | n
O=C(CSc1nc2cc(C(=O)NC3CCCC3)ccc2c(=O)n1CC1CCCO1)c1cccc(Cl)c1 (stereo unspecified) | 10µM
Cn1c(CNC(=O)CCc2ccnc(N3CCCC3)c2)nc2ccccc21 | n
COc1cccc(C2C(C(=O)Nc3ccc(C)cc3C)=C(C)Nc3nc4ccccc4n32)c1OC (stereo unspecified) | n
CCOCCN1C(=O)COC[C@@H]1[C@H](O)c1ccc(NC(=O)COc2ccccc2)cc1 | n
CCOC(=O)c1c(S(=O)(=O)N2CCC(C(=O)N3CCN(c4ccccc4F)CC3)CC2)c(C)n(C)c1C | n
O=C(NCC1CC1)c1ccc2c(c1)C1(CCN(CC3CC3)C1)CN2Cc1ccccc1 (stereo unspecified) | n

Source: PubChem BioAssay (National Center for Advancing Translational Sciences (NCATS))
